About 2,000 (36%) of roughly 5,500 compounds were called active. Inconclusive results (about 18%) are left out. No stated cut-off is given here; in the data, active means normalized growth mostly below about 0.91 (no sharp cut-off); inconclusive means no clear call, values can overlap the other calls; inactive means mostly above about 0.92. Some of the results follow.
Test: chemical genetic growth profiling, strain panel (AID 1159580);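 further: tested at 20 µM; growth read once vehicle control cultures reached saturation at 30 °C; 1 = growth at the plate median or of vehicle wells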
Conditions: growth OD

Measured: normalized growth

Nc1nc2ncc(=O)[nH]c2c(=O)[nH]1
inactive: S. cerevisiae deletion strains, locus YJR075W, strain HOC1, stronger effect = lower value 1.02 | S. cerevisiae deletion strains, locus YKL009W, strain mrt4, stronger effect = lower value 0.973 | S. cerevisiae deletion strains, locus YKL068W, stronger effect = lower value 0.981 | S. cerevisiae deletion strains, locus YKL085W, strain MDH1 (second series), stronger effect = lower value 0.991 | S. cerevisiae deletion strains, locus YKL085W, strain MDH1, stronger effect = lower value 0.991 | S. cerevisiae deletion strains, locus YKL160W, strain elf1, stronger effect = lower value 0.975 | S. cerevisiae deletion strains, locus YKL190W, strain CNB1, stronger effect = lower value 0.991 | S. cerevisiae deletion strains, locus YKR001C, strain vps1, stronger effect = lower value 0.999 | S. cerevisiae deletion strains, locus YKR026C, strain gcn3, stronger effect = lower value 0.977 | S. cerevisiae deletion strains, locus YKR091W, strain srl3, stronger effect = lower value 0.979 | S. cerevisiae deletion strains, locus YLL001W, strain dnm1, stronger effect = lower value 0.946 | S. cerevisiae deletion strains, locus YLL026W, stronger effect = lower value 0.982 | S. cerevisiae deletion strains, locus YLL041C, strain sdh2, stronger effect = lower value 0.976 | S. cerevisiae deletion strains, locus YLR027C, strain aat2, stronger effect = lower value 0.984 | S. cerevisiae deletion strains, locus YLR039C, strain RIC1, stronger effect = lower value 0.997 | S. cerevisiae deletion strains, locus YLR058C, strain SHM2, stronger effect = lower value 0.996 | S. cerevisiae deletion strains, locus YLR102C, strain apc9, stronger effect = lower value 0.984 | S. cerevisiae deletion strains, locus YLR113W, strain HOG1, stronger effect = lower value 0.941 | S. cerevisiae deletion strains, locus YLR221C, strain rsa3, stronger effect = lower value 0.977 | S. cerevisiae deletion strains, locus YLR258W, strain gsy2, stronger effect = lower value 0.982 | S. cerevisiae deletion strains, locus YLR262C, strain YPT6 (second series), stronger effect = lower value 0.986 | S. cerevisiae deletion strains, locus YLR262C, strain YPT6, stronger effect = lower value 0.994 | S. cerevisiae deletion strains, locus YLR268W, strain sec22, stronger effect = lower value 1.01 | S. cerevisiae deletion strains, locus YLR320W, strain mms22, stronger effect = lower value 0.972 | S. cerevisiae deletion strains, locus YLR330W, strain CHS5, stronger effect = lower value 0.992 | S. cerevisiae deletion strains, locus YLR342W, strain FKS1 (second series), stronger effect = lower value 0.997 | S. cerevisiae deletion strains, locus YLR342W, strain FKS1, stronger effect = lower value 0.987 | S. cerevisiae deletion strains, locus YLR357W, strain rsc2, stronger effect = lower value 0.967 | S. cerevisiae deletion strains, locus YLR370C, strain arc18, stronger effect = lower value 0.965 | S. cerevisiae deletion strains, locus YLR371W, strain rom2, stronger effect = lower value 0.976 | S. cerevisiae deletion strains, locus YLR384C, strain iki3, stronger effect = lower value 0.968 | S. cerevisiae deletion strains, locus YLR418C, strain cdc73, stronger effect = lower value 1.05 | S. cerevisiae deletion strains, locus YML016C, strain PPZ1, stronger effect = lower value 1 | S. cerevisiae deletion strains, locus YML032C, strain rad52, stronger effect = lower value 0.967 | S. cerevisiae deletion strains, locus YML120C, strain ndi1, stronger effect = lower value 0.972 | S. cerevisiae deletion strains, locus YML124C, strain tub3, stronger effect = lower value 0.998 | S. cerevisiae deletion strains, locus YMR058W, strain fet3, stronger effect = lower value 0.988 | S. cerevisiae deletion strains, locus YMR078C, strain ctf18, stronger effect = lower value 0.979 | S. cerevisiae deletion strains, locus YMR125W, strain sto1, stronger effect = lower value 0.969 | S. cerevisiae deletion strains, locus YMR129W, stronger effect = lower value 0.972 | S. cerevisiae deletion strains, locus YMR205C, strain PFK2, stronger effect = lower value 0.967 | S. cerevisiae deletion strains, locus YMR223W, strain ubp8, stronger effect = lower value 0.989 | S. cerevisiae deletion strains, locus YMR231W, strain pep5, stronger effect = lower value 0.979 | S. cerevisiae deletion strains, locus YMR263W, strain SAP30, stronger effect = lower value 1.01 | S. cerevisiae deletion strains, locus YMR307W, strain GAS1, stronger effect = lower value 1 | S. cerevisiae deletion strains, locus YNL067W, strain RPL9B, stronger effect = lower value 1.03 | S. cerevisiae deletion strains, locus YNL071W, strain lat1, stronger effect = lower value 0.984 | S. cerevisiae deletion strains, locus YNL128W, strain TEP1, stronger effect = lower value 1.03 | S. cerevisiae deletion strains, locus YNL153C, strain GIM3, stronger effect = lower value 1.01 | S. cerevisiae deletion strains, locus YNL183C, strain NPR1, stronger effect = lower value 0.942 | S. cerevisiae deletion strains, locus YNL209W, strain ssb2, stronger effect = lower value 0.993 | S. cerevisiae deletion strains, locus YNL233W, strain BNI4, stronger effect = lower value 1.01 | S. cerevisiae deletion strains, locus YNL248C, strain rpa49, stronger effect = lower value 0.98 | S. cerevisiae deletion strains, locus YNL250W, strain rad50, stronger effect = lower value 0.987 | S. cerevisiae deletion strains, locus YNL271C, strain bni1, stronger effect = lower value 0.995 | S. cerevisiae deletion strains, locus YNL298W, strain CLA4, stronger effect = lower value 1 | S. cerevisiae deletion strains, locus YNL307C, strain MCK1, stronger effect = lower value 0.991 | S. cerevisiae deletion strains, locus YNL322C, strain KRE1 (second series), stronger effect = lower value 0.967 | S. cerevisiae deletion strains, locus YNL322C, strain KRE1, stronger effect = lower value 1.01 | S. cerevisiae deletion strains, locus YNR049C, strain mso1, stronger effect = lower value 0.973 | S. cerevisiae deletion strains, locus YNR052C, strain pop2, stronger effect = lower value 0.983 | S. cerevisiae deletion strains, locus YOL006C, strain TOP1, stronger effect = lower value 1.11 | S. cerevisiae deletion strains, locus YOL012C, strain htz1 0.879 | S. cerevisiae deletion strains, locus YOL147C, strain pex11, stronger effect = lower value 0.978 | S. cerevisiae deletion strains, locus YOR001W, strain rrp6, stronger effect = lower value 0.986 | S. cerevisiae deletion strains, locus YOR061W, strain CKA2, stronger effect = lower value 1.01 | S. cerevisiae deletion strains, locus YOR069W, strain VPS5, stronger effect = lower value 1 | S. cerevisiae deletion strains, locus YOR070C, strain gyp1, stronger effect = lower value 0.983 | S. cerevisiae deletion strains, locus YOR080W, strain dia2, stronger effect = lower value 0.978 | S. cerevisiae deletion strains, locus YOR083W, strain WHI5, stronger effect = lower value 0.966 | S. cerevisiae deletion strains, locus YOR106W, strain vam3, stronger effect = lower value 0.988 | S. cerevisiae deletion strains, locus YOR136W, strain idh2, stronger effect = lower value 0.987 | S. cerevisiae deletion strains, locus YOR144C, strain elg1, stronger effect = lower value 0.989 | S. cerevisiae deletion strains, locus YOR184W, strain ser1, stronger effect = lower value 0.968 | S. cerevisiae deletion strains, locus YOR231W, strain MKK1, stronger effect = lower value 0.938 | S. cerevisiae deletion strains, locus YOR265W, strain rbl2, stronger effect = lower value 0.981 | S. cerevisiae deletion strains, locus YOR270C, strain vph1, stronger effect = lower value 0.951 | S. cerevisiae deletion strains, locus YOR290C, strain snf2, stronger effect = lower value 0.911 | S. cerevisiae deletion strains, locus YOR316C, strain cot1, stronger effect = lower value 0.985 | S. cerevisiae deletion strains, locus YPL051W, strain arl3, stronger effect = lower value 0.984 | S. cerevisiae deletion strains, locus YPL055C, strain LGE1, stronger effect = lower value 1.02 | S. cerevisiae deletion strains, locus YPL078C, strain atp4, stronger effect = lower value 0.97 | S. cerevisiae deletion strains, locus YPL106C, strain sse1, stronger effect = lower value 0.948 | S. cerevisiae deletion strains, locus YPL240C, strain hsp82, stronger effect = lower value 0.984 | S. cerevisiae deletion strains, locus YPL241C, strain CIN2, stronger effect = lower value 0.994 | S. cerevisiae deletion strains, locus YPL256C, strain CLN2, stronger effect = lower value 0.963 | S. cerevisiae deletion strains, locus YPR119W, strain clb2, stronger effect = lower value 0.974 | S. cerevisiae deletion strains, locus YPR141C, strain kar3, stronger effect = lower value 0.975 | S. cerevisiae deletion strains, locus YPR163C, strain tif3, stronger effect = lower value 0.988 | S. cerevisiae deletion strains, locus YPR167C, strain met16, stronger effect = lower value 1 | S. cerevisiae deletion strains, strain wtn01, stronger effect = lower value 0.994 | S. cerevisiae strains, strain wild type, stronger effect = lower value 1

Reference: PubChem BioAssay AID1159580 (chemical genetic matrix, 2015)
